D1 antagonist – blocks dopamine activation of the human D1 receptor; HEK293 TREx D1 cells, calcium flux, dopamine EC80; hits give low values; activity change, negative = inhibition, % at 10 µM; 360,000 compounds, 3.2% hits; AID 504652; in the data active = activity change below about -30%; note: % is set by controls: 0 for no effect and ±100 for the full control effect
Target sequence (P21728 whole entry, looked up): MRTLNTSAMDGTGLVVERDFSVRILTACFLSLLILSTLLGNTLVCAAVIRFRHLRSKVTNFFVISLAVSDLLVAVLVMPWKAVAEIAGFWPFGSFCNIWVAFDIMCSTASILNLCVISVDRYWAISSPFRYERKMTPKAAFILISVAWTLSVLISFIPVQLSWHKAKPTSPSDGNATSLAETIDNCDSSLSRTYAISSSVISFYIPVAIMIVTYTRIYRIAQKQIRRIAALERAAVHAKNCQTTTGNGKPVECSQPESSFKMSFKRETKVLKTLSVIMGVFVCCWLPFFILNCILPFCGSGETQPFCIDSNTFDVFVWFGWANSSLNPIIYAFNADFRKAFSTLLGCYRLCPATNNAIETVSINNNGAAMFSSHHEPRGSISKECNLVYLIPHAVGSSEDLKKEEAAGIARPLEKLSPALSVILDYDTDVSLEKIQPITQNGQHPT
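Tetracycline-induced HEK293 Trex D1 cells, force-coupled to calcium, dye-loaded; compounds added and read 180 s, then EC80 dopamine added and calcium flux tracked kinetically another 180 s.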
D1 agonist – human D1 receptor agonism | HEK293 T-REx D1 cells, calcium flux, agonist mode | AID 504660 | P21728 | 360,000 compounds, 1% hits | activation, % at 2 µM; note: 0% is about no effect
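Agonism was scored from calcium flux recorded over 180 s (1 read/s) after pintool compound addition, following a 10-cycle baseline. Cells were inducible force-coupled HEK293 TREx D1, plated overnight at 30 C and loaded with no-wash calcium dye.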
TRHR PAM – TRH receptor (human) allosteric enhancement | P34981 | TRHR cells, fluo-8 calcium fluorescence, EC20 TRH enhancement | enhancement, % at 2 µM | 360,000 compounds, 0.66% hits; in the data active = enhancement above about 30%; note: 0% is about no effect
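Enhancer read-out: after compound pinning and an initial kinetic agonist-mode read, an EC20 of TRH (10 nM final) was injected and fluo-8 calcium signal (Ex 480/Em 530) followed at 1 s/cycle for 100 cycles in TRHR-expressing cells.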
TRHR agonist – TRH receptor (human) agonism; P34981; TRHR cells, calcium flux fluo-8, FDSS agonist mode; activation, % at 2 µM; 360,000 compounds, 0.18% hits; note: 0% is about no effect
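TRHR-expressing cells loaded with fluo-8 calcium dye; 23 nL library compound pin-transferred, kinetic FDSS fluorescence (Ex 480/Em 530) recorded about 180 s for agonist-induced calcium release, before a 10 nM TRH EC20 addition for potentiator mode.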
D1 potentiator – enhances dopamine response at the human D1 receptor; P21728; HEK293 TREx D1 cells, calcium flux, dopamine EC20 potentiation; potentiation, % at 10 µM; 360,000 compounds, 0.036% hits; in the data active = potentiation above about 30%; note: 0% is about no effect
Epigenetic reg – epigenetic control regulation, reporter derepression | murine LDR cells, GFP reporter derepression, 30 h | 280,000 compounds, 0.2% hits | Potency, µM (titrated, usually from 53.9 µM), inactives show top-dose GFP activation, most hits filed as activators; active = well fitted activation curve with a large enough effect; note: potency is the fitted concentration of half-maximal effect; % of control where 0% means no effect; nearly all actives have a fitted effect of over 60% in size
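Readout is the number of GFP-expressing murine LDR cells, counted by cytometry following washing. Cells were treated with compound for 30 h at 37 C; the stably integrated CMV-GFP locus is normally silent.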
* hit, by the source's call; ? = inconclusive; / = no result given; [ ] = dose if it differs, or a comment. Shown are actives, neighbours in structure and some others; about 4.6% of the full set was active somewhere. Cut-off read from the data, not from the text of the source, unless noted: active = activation above about 30%; inactive = the rest.

SMILES	D1 antagonist	D1 agonist	TRHR PAM	TRHR agonist	D1 potentiator	Epigenetic reg
COc1ccc(NCC(=O)N2CCCC2)cc1Cl	-30*	2	3	0	0	0%
CCOCC(=O)Nc1cc(C(=O)OC)ccc1C(=O)OC	-19	0	0	-1	-10	0%
Cc1nc2nc(SCC(=O)NCCc3ccc(Cl)cc3)nn2c(C)c1Cc1ccccc1	-10	4	-5	0	1	-2%
O=C(c1cccc(F)c1)N1CCN(Cc2c[nH]c3ccccc23)CC1	-55*	1	-2	1	-5	-2%
Cc1cc(NCc2ccccc2)nc(N2CCOCC2)n1	-91*	2	-1	0	-7	0%
O=C(OC[C@@H]1O[C@@](O)(COC(=O)c2cccnc2)[C@H](OC(=O)c2cccnc2)[C@H]1OC(=O)c1cccnc1)c1cccnc1	/	/	/	/	/	-1%
O=C1CC(=C(c2ccccc2)c2ccccc2)C(=O)N1CCCCN1CCN(c2ccccc2)CC1	-57*	1	20	0	-11	0%
CCN(CCN(C)C)C(=O)Cn1ncc2c1-c1cc(C)ccc1OC2	-33*	2	2	0	-1	1%
Cc1ccc(C(=O)N2CCc3cc(CNC(=O)c4ccccc4F)ccc32)cc1	-29	1	-6	0	-3	-1%
COc1ccc(N2CC(C(=O)N/N=C/c3cc([N+](=O)[O-])ccc3O)CC2=O)cc1 (centres undefined)	-2	-1	39*	0	1	-1%
CC1(C)C(=O)C=C[C@@]2(C)C1C=C[C@@]1(C)C2CC[C@@]2(C)C(c3ccoc3)OC(=O)C3OC312 (some centres undefined)	/	/	/	/	/	7%
COc1ccc(COC(=O)Nc2cc3c(C(F)(F)F)nn(C)c3s2)cc1	-18	3	30*	0	-6	1%
N=c1c2c(-c3ccccc3)c(-c3ccccc3)n(Cc3ccco3)c2ncn1CCCO	0	45*	5	-1	2	1%
COCCOc1ccc(C(F)(F)F)cc1NC(=O)COC(=O)c1c(C)noc1C	25	3	34*	-1	-4	-1%
Cc1nc(-c2ccc(F)cc2)sc1CCNC(=O)c1ccccc1	-10	3	-1	-1	-1	-1%
CC1CN(C(=O)N2CCC(C(=O)NCCCc3ccccc3)CC2)c2cc(Cl)ccc2O1 (centres undefined)	-57*	0	0	-1	-3	0%
CCc1ccc(-c2cc(C)no2)cc1S(=O)(=O)NCc1ccco1	-26	3	-3	0	-9	0%
CC(C)(C)c1ccc(NC(=O)C2=CC=CN3CCS(=O)(=O)N=C23)cc1	-8	3	6	0	0	/
CCCc1cc(=O)[nH]c(Nc2ccc(OCC)cc2)n1	-84*	9	-6	0	4	-1%
COc1cccc(-c2c(C(=O)N/N=C/c3cccs3)nnn2-c2nonc2N)c1	33	61*	22	6	10	/
Cc1cc(C)n(-c2nc(C)c(C)c(=O)n2CC(=O)Nc2cccc([N+](=O)[O-])c2)n1	/	-1	-11	0	0	2%
COc1cc(-c2nc(Cn3nnc(C(=O)Nc4cccc(Cl)c4)c3C)c(C)o2)cc(OC)c1OC	0	-1	4	2	1	3%
N#Cc1c(-c2ccc(Cl)cc2)ccn2nc(C3CCCCC3)nc12	-31*	-3	-4	2	-4	14%
COc1ccccc1N1CCN(C2CCCN(C(=O)CN3CCCC3=O)C2)CC1 (centres undefined)	-32*	-1	7	0	-4	/
CCN(CC)c1ccc(/C=N/NC(=O)c2ccc(O)cc2)cc1	/	/	/	/	/	0%
SMILES	D1 antagonist	D1 agonist	TRHR PAM	TRHR agonist	D1 potentiator	Epigenetic reg
Cc1cc(Cl)nc(-n2nc(C)cc2C)n1	-42*	1	1	0	-4	1%
O=C(NC1CCCCC1)c1ccc(CSc2nc3ccncc3n2Cc2cccc(F)c2)cc1	-5	19	9	0	-5	0%
CCN(CC)c1ccc2cc(-c3nc(-c4ccc(OC)cc4)cs3)c(=O)oc2c1	-58*	419*	-24	174*	-1	?
CCOC(=O)c1cccc(NC(=O)CN2C(=O)CC(C)(C)Sc3ccccc32)c1	0	18	-1	0	-2	1%
COc1ccc(OC)c(CCNC(=O)CN2C(=O)COc3ccc(S(=O)(=O)N4CCOCC4)cc32)c1	9	2	3	0	5	/
COCCN=C1N[C@@H](c2cccc(C(F)(F)F)c2)C(C(=O)OC)=C(C)N1Cc1ccccc1	0	32*	-4	5	-5	/
COc1ccc(-n2c(-c3ccc(Cl)cc3)cc3c2CC(C)(C)CC3=O)c(OC)c1	-15	2	-10	0	-2	0%
Cc1ccc(NC(=O)Nc2ccc3c(c2)CCC3)cc1C	1	1	28	1	-12	/
CC1CCCCN1C(=O)c1ccc(Br)o1 (centres undefined)	6	4	32*	0	-1	/
COC(=O)[C@@H]1CC[C@H](C)[C@@H](c2ccc(C)cc2)N1C(=O)c1ccc(/C=N\OCC[C@@H]2C=C[C@H](OC(C)=O)[C@H](COC(C)=O)O2)cc1	/	/	/	/	/	1%[10.1 µM]
Cc1c(Cl)cccc1NC(=O)c1ccc(NC(=O)N2CCSc3ncccc32)cc1	-6	2	3	-1	-2	-6%
CC(CNc1nc2ccccc2c2nc(-c3ccccc3)nn12)c1ccccc1 (centres undefined)	-5	3	2	0	-3	0%
CCC(C)(C)NC(=O)C1CCC(CNS(=O)(=O)c2cccc3nsnc23)CC1 (centres undefined)	-40*	6	-4	0	0	/
Fc1ccccc1CNCCCSc1nnnn1-c1ccccc1	-9	6	6	0	0	-2%
COc1cc(NC(C)=O)c2ncccc2c1[N+](=O)[O-]	-1	2	-2	-1	-2	-1%
COc1cc(Cl)c(C)cc1NC(=O)Cn1ncc2c3ccccc3n(Cc3ccccc3)c2c1=O	1	1	-1	1	-2	3%
Cc1cccc(N2CCN(C(=O)CN3C(=O)COc4ccc(S(=O)(=O)N5CCCCCC5)cc43)CC2)c1C	24	5	6	1	7	-2%
O=C1CCC(C(=O)OC(C(=O)Nc2cc(Cl)cc(Cl)c2)c2ccccc2)=NN1 (centres undefined)	42	4	11	0	2	/
COc1ccc(NC(=O)COC(=O)CNC(=O)c2cccs2)cc1Cl	-34*	0	2	0	/	/

Source: PubChem BioAssay (National Center for Advancing Translational Sciences (NCATS))
